The sample as a whole holds a higher share of the strongest signals than the screen did.
Key:
Test in all cases: glycan array binding signal (z-score within array); higher = stronger binding
Conditions in all cases: glycan notation: IUPAC condensed, linker removed
[1] = target: Fuc(a1-2)Gal(b1-3)GalNAc(b1-3)Gal(a1-4)Gal(b1-4)Glc
Summary of the method: (§1)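 Glycan array data came from 3228 arrays in the Consortium for Functional Glycomics database, and only arrays with an available protein sequence were kept. Glycan names were put into IUPAC-condensed notation, and columns mapping to the same glycan were averaged. The binding signal is a within-array Z-score, averaged across arrays of one protein sequence run at different concentrations or buffers and across linkers. A negative Z-score can be read as non-binding.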

[2] = target: Fuc(a1-2)Gal(b1-3)GlcNAc(b1-3)[Fuc(a1-3)[Gal(b1-4)]GlcNAc(b1-6)]Gal(b1-4)Glc
Summary of the method: as §1

[3] = target: Fuc(a1-2)Gal(b1-3)[Fuc(a1-4)]GlcNAc(b1-2)Man(a1-3)[Fuc(a1-2)Gal(b1-3)[Fuc(a1-4)]GlcNAc(b1-2)Man(a1-6)]Man(b1-4)GlcNAc(b1-4)GlcNAc
Summary of the method: as §1

[4] = target: Fuc(a1-2)Gal(b1-3)[Fuc(a1-4)]GlcNAc(b1-3)[Fuc(a1-3)[Gal(b1-4)]GlcNAc(b1-6)]Gal(b1-4)Glc
Summary of the method: as §1

[5] = target: Fuc(a1-2)Gal(b1-4)[Fuc(a1-3)]GlcNAc(b1-2)[Fuc(a1-2)Gal(b1-4)[Fuc(a1-3)]GlcNAc(b1-4)]Man(a1-3)[Fuc(a1-2)Gal(b1-4)[Fuc(a1-3)]GlcNAc(b1-2)Man(a1-6)]Man(b1-4)GlcNAc(b1-4)GlcNAc
Summary of the method: as §1

[6] = target: Fuc(a1-2)[GalNAc(a1-3)]Gal(b1-3)GlcNAc(b1-2)Man(a1-3)[Fuc(a1-2)[GalNAc(a1-3)]Gal(b1-3)GlcNAc(b1-2)Man(a1-6)]Man(b1-4)GlcNAc(b1-4)[Fuc(a1-6)]GlcNAc
Summary of the method: as §1

[7] = target: Fuc(a1-2)[GalNAc(a1-3)]Gal(b1-3)GlcNAc(b1-3)GalNAc
Summary of the method: as §1

[8] = target: Fuc(a1-2)[GalNAc(a1-3)]Gal(b1-4)GlcNAc(b1-3)Gal(b1-4)GlcNAc(b1-3)Gal(b1-4)GlcNAc
Summary of the method: as §1

[9] = target: Gal(a1-3)Gal(b1-4)GlcNAc(b1-3)GalNAc
Summary of the method: as §1

[10] = target: Gal(a1-3)Gal(b1-4)[Fuc(a1-3)]GlcNAc(b1-2)Man(a1-3)[Gal(a1-3)Gal(b1-4)[Fuc(a1-3)]GlcNAc(b1-2)Man(a1-6)]Man(b1-4)GlcNAc(b1-4)GlcNAc
Summary of the method: as §1

[11] = target: Gal(a1-4)Gal(b1-4)GlcNAc(b1-3)Gal(b1-4)Glc
Summary of the method: as §1

Gal(b1-2)Gal = target: Gal(b1-2)Gal
Summary of the method: as §1

Gal(b1-3)Gal(b1-4)GlcNAc = target: Gal(b1-3)Gal(b1-4)GlcNAc
Summary of the method: as §1

[12] = target: Gal(b1-3)GlcNAc(b1-3)Gal(b1-4)Glc
Summary of the method: as §1

[13] = target: Gal(b1-3)GlcNAc(b1-3)Gal(b1-4)GlcNAc
Summary of the method: as §1

[14] = target: Gal(b1-3)[Fuc(a1-4)]GlcNAc(b1-2)Man(a1-3)[Gal(b1-3)[Fuc(a1-4)]GlcNAc(b1-2)Man(a1-6)]Man(b1-4)GlcNAc(b1-4)GlcNAc
Summary of the method: as §1

[15] = target: Gal(b1-3)[Neu5Ac(a2-6)]GalNAc
Summary of the method: as §1

Gal(b1-4)GlcNAc = target: Gal(b1-4)GlcNAc
Summary of the method: as §1

[16] = target: Gal(b1-4)GlcNAc(b1-2)Man(a1-3)[Gal(b1-4)GlcNAc(b1-2)Man(a1-6)]Man(b1-4)GlcNAc(b1-4)GlcNAc
Summary of the method: as §1

[17] = target: Gal(b1-4)GlcNAc(b1-3)Gal(b1-4)Glc
Summary of the method: as §1

[18] = target: Gal(b1-4)GlcNAc(b1-3)[GlcNAc(b1-6)]Gal(b1-4)GlcNAc
Summary of the method: as §1

[19] = target: Gal(b1-4)GlcNAc(b1-6)Gal(b1-4)GlcNAc(b1-6)GalNAc
Summary of the method: as §1

Gal3S(b1-3)GalNAc = target: Gal3S(b1-3)GalNAc
Summary of the method: as §1

[20] = target: GalNAc(b1-3)Gal(a1-4)Gal(b1-4)GlcNAc(b1-3)Gal(b1-4)Glc
Summary of the method: as §1

GalNAc(b1-3)GalNAc = target: GalNAc(b1-3)GalNAc
Summary of the method: as §1

Glc(a1-4)Glc = target: Glc(a1-4)Glc
Summary of the method: as §1

[21] = target: GlcNAc(a1-4)Gal(b1-3)GlcNAc
Summary of the method: as §1

[22] = target: GlcNAc(a1-4)Gal(b1-4)GlcNAc(b1-3)Gal(b1-4)GlcNAc
Summary of the method: as §1

[23] = target: GlcNAc(a1-6)Gal(b1-4)GlcNAc
Summary of the method: as §1

[24] = target: GlcNAc(b1-2)Man(a1-3)[GlcNAc(b1-2)Man(a1-6)]Man(b1-4)GlcNAc(b1-4)[Fuc(a1-6)]GlcNAc
Summary of the method: as §1

GlcNAc(b1-3)Gal = target: GlcNAc(b1-3)Gal
Summary of the method: as §1

GlcNAc(b1-3)Gal(b1-4)Glc = target: GlcNAc(b1-3)Gal(b1-4)Glc
Summary of the method: as §1

[25] = target: GlcNAc(b1-3)Gal(b1-4)GlcNAc
Summary of the method: as §1

[26] = target: GlcNAc(b1-3)[GlcNAc(b1-6)]Gal(b1-4)GlcNAc
Summary of the method: as §1

[27] = target: GlcNAc(b1-3)[GlcNAc(b1-6)]GlcNAc(b1-4)GlcNAc
Summary of the method: as §1

GlcNAc3Prop(b1-4)GlcNAc = target: GlcNAc3Prop(b1-4)GlcNAc
Summary of the method: as §1

[28] = target: Neu5Ac(a2-3)Gal(b1-4)GlcNAc(b1-3)Gal
Summary of the method: as §1

[29] = target: Neu5Ac(a2-3)Gal(b1-4)[Fuc(a1-3)]GlcNAc6S
Summary of the method: as §1

[30] = target: Neu5Ac(a2-3)Gal6S(b1-4)GlcNAc
Summary of the method: as §1

[31] = target: Neu5Ac(a2-3)Gal6S(b1-4)[Fuc(a1-3)]GlcNAc
Summary of the method: as §1

[32] = target: Neu5Ac(a2-3)[GalNAc(b1-4)]Gal(b1-4)Glc
Summary of the method: as §1

[33] = target: Neu5Ac(a2-3)[GalNAc(b1-4)]Gal(b1-4)GlcNAc
Summary of the method: as §1

[34] = target: Neu5Ac(a2-6)Gal(b1-4)GlcNAc(b1-2)Man(a1-3)Man(b1-4)GlcNAc(b1-4)GlcNAc
Summary of the method: as §1

[35] = target: Neu5Ac(a2-6)Gal(b1-4)GlcNAc(b1-2)Man(a1-6)Man(b1-4)GlcNAc(b1-4)GlcNAc
Summary of the method: as §1

[36] = target: Neu5Ac(a2-8)Neu5Ac(a2-8)Neu5Ac
Summary of the method: as §1

Neu5Ac(b1-6)GalNAc = target: Neu5Ac(b1-6)GalNAc
Summary of the method: as §1

B1: F17aG (Escherichia coli), Q99003 (protein)
chain: MTNFYKVFLAVFILVCCNISQAAVSFIGSTENDVGPSLGSYSRTHAMDNLPFVYDTRNKIGYQNANVWHISKGFCVGLDGKVDLPVVGSLDGQSIYGLTEEVGLLIWMGDTKYSRGTAMSGNSWENVFSGWCVGANTASTQGLSVRVTPVILKRNSSARYSVQKTSIGSIRMRPYNGSSAGSVQTTVNFSLNPFTLNDTVTSCRLLTPSAVNVSLAAISAGQLPSSGDEVVAGTTSLKLQCDAGVTVWATLTDATTPSNRSDILTLTGASTATGVGLRIYKNTDSTPLKFGPDSPVKGNENQWQLSTGTETSPSVRLYVKYVNTGEGINPGTVNGISTFTFSYQ
[1]
  glycan array binding signal (z-score): -0.23
[2]
  glycan array binding signal (z-score): -0.148
[3]
  glycan array binding signal (z-score): -0.169
[4]
  glycan array binding signal (z-score): -0.139
[5]
  glycan array binding signal (z-score): -0.163
[6]
  glycan array binding signal (z-score): -0.143
[7]
  glycan array binding signal (z-score): -0.113
[8]
  glycan array binding signal (z-score): 0.023
[9]
  glycan array binding signal (z-score): -0.168
[10]
  glycan array binding signal (z-score): -0.157
[11]
  glycan array binding signal (z-score): -0.154
Gal(b1-2)Gal
  glycan array binding signal (z-score): -0.25
Gal(b1-3)Gal(b1-4)GlcNAc
  glycan array binding signal (z-score): -0.151
[12]
  glycan array binding signal (z-score): -0.252
[13]
  glycan array binding signal (z-score): -0.236
[14]
  glycan array binding signal (z-score): -0.119
[15]
  glycan array binding signal (z-score): -0.205
Gal(b1-4)GlcNAc
  glycan array binding signal (z-score): -0.14
[16]
  glycan array binding signal (z-score): -0.254
[17]
  glycan array binding signal (z-score): -0.147
[18]
  glycan array binding signal (z-score): 1.53
[19]
  glycan array binding signal (z-score): -0.312
Gal3S(b1-3)GalNAc
  glycan array binding signal (z-score): -0.244
[20]
  glycan array binding signal (z-score): -0.179
GalNAc(b1-3)GalNAc
  glycan array binding signal (z-score): 1.69
Glc(a1-4)Glc
  glycan array binding signal (z-score): -0.243
[21]
  glycan array binding signal (z-score): -0.089
[22]
  glycan array binding signal (z-score): -0.182
[23]
  glycan array binding signal (z-score): -0.243
[24]
  glycan array binding signal (z-score): -0.17
GlcNAc(b1-3)Gal
  glycan array binding signal (z-score): 3.9
GlcNAc(b1-3)Gal(b1-4)Glc
  glycan array binding signal (z-score): 8.79
[25]
  glycan array binding signal (z-score): 4.77
[26]
  glycan array binding signal (z-score): 5.68
[27]
  glycan array binding signal (z-score): 2.15
GlcNAc3Prop(b1-4)GlcNAc
  glycan array binding signal (z-score): 11.7
[28]
  glycan array binding signal (z-score): -0.158
[29]
  glycan array binding signal (z-score): 0.084
[30]
  glycan array binding signal (z-score): -0.233
[31]
  glycan array binding signal (z-score): -0.245
[32]
  glycan array binding signal (z-score): 0.025
[33]
  glycan array binding signal (z-score): -0.241
[34]
  glycan array binding signal (z-score): -0.177
[35]
  glycan array binding signal (z-score): -0.167
[36]
  glycan array binding signal (z-score): -0.234
Neu5Ac(b1-6)GalNAc
  glycan array binding signal (z-score): -0.34
